# Measurements from PubChem BioAssay AID652126 (The Scripps Research Institute Molecular Screening Center, 2013).
# Among all 370,000 compounds or so, about 3,700 (1%) were called active. The sample as a whole holds a higher share of actives than the screen did. A number with no mark means an inactive call.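 How the source made its calls: active means activation above the mean over all tested compounds plus 3 SD (cut at about 0.9% in these data); inactive means the rest.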
# Tested on: Nuclear hormone receptor DAF-12 (Strongyloides stercoralis)
# Test: ssDAF-12 driven luciferase reporter activation – cell-based, luminescence, HEK293, GRIP1 co-expression, lit1-tk-luc, primary screen (AID 652126);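 further: 0% = DMSO-only wells and 100% = 3 µM delta7-dafachronic acid wells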
# Conditions: HEK293 ssDAF-12/GRIP1 lit1-tk-luc reporter, at 6.8 µM, hits give high values, % of 3 µM dafachronic acid response
row,SMILES,activation
1,Cc1nc2ccc(C(=O)N3CCN(C(=O)C(C)(C)C)CC3)cc2n1C1CCCC1,-1.22%
2,COC(=O)C1CN(CC(C)C)CCS(=O)(=O)N1Cc1ccc(C)cc1 (centres undefined),-0.69%
3,Cc1ccc(NC(=O)c2cc3ccccc3o2)cc1,2.98% (active)
4,CC12CCC(C(=O)N3CCN(c4ncccn4)CC3)(c3nc4ccccc4nc31)C2(C)C (centres undefined),-1.52%
5,CC(C)(C)c1cnnn1-c1ccc([N+](=O)[O-])cc1,-1.44%
6,O=C(O)C1C2C=CC(O2)C1C(=O)Nc1ccccn1 (centres undefined),-1.12%
7,COc1ccccc1S(=O)(=O)NCc1ccc(C(=O)N(C)Cc2ccc(F)cc2)cc1,-1.02%
8,CC1=C(N2CCN(c3ncccn3)CC2)CCC1=O,-1.32%
9,Cc1ccc(-n2c(SCC(=O)Nc3ccc(S(=O)(=O)Nc4nccs4)cc3)nnc2-c2cccnc2)cc1,-1.03%
10,COc1ccc(CCNC(=O)CSc2nc3c([nH]2)c(=O)n(C)c(=O)n3C)cc1,-1.12%
11,NNC(=O)C1CCCn2c1nc1sc3c(c1c2=O)CCCC3 (centres undefined),1.14% (active)
12,CCc1ccc2[nH]c(=O)c(Cc3ccccc3)c(O)c2c1,-1.02%
13,COc1ccc(C2c3[nH]c4ccccc4c3CCN2CCCn2cccn2)cc1C (centres undefined),0.43%
14,C[C@H]1[C@H](NC(=O)c2cccc(N(C)C)c2)CC[C@@]23CCCN2C(=O)CCC[C@@H]13,-1.05%
15,COc1ccc(C(=O)NCc2ccccc2C)cc1S(=O)(=O)NC1CCCC1,0.92% (active)
16,O=C(N/N=C/c1sc(N2CCCCC2)nc1-c1cccs1)c1cccnc1,-1.2%
17,COc1ccc(-n2c(SCC(=O)OC(C)C)nnc2-c2ccccn2)cc1,-1.58%
18,NC(=O)CSc1c[nH]c2ccccc12,1.11% (active)
19,COc1ccc(CN(CCN2CCOCC2)C(=O)c2ccc(C)cc2)cc1OC,-0.08%
20,O=C(c1cn2ccccc2n1)N1CCc2c([nH]c3ccccc23)C1c1ccccn1 (centres undefined),0.91% (active)
21,C=C1C(C(C)C)N(C)C2=NC(c3ccccc3)CC(=O)N12 (centres undefined),-1.49%
22,CCCCCCN1CCS(=O)(=O)N(Cc2ccc(C(F)(F)F)cc2)C(C(=O)OC)C1 (centres undefined),-0.61%
23,Cc1ccc(-n2c(SCC(=O)Nc3ccc(S(=O)(=O)Nc4nccs4)cc3)nnc2-c2ccncc2)cc1,-1.76%
24,COC(=O)[C@]12C[C@H](CC(=O)NCc3ccccc3)C(=O)N(CCc3ccc(OC)c(OC)c3)C1=C[C@H](C(C)(C)C)O[C@@H]2C,-1.28%
25,CC(C)C(=O)Nc1c(C(=O)c2ccc(F)cc2)oc2ccccc12,-0.79%
26,O=C(Nc1ccc(Br)cc1)OCCN1C(=O)CCC12CCC(c1ccccc1)CC2 (centres undefined),-0.35%
27,O=C(COc1ccc(-c2ccccc2)cc1)NN=C1CCCC1,-1.61%

row,SMILES,activation
1,Cc1ccccc1C(=O)Nc1ccccc1Sc1ccccc1,-1.24%
2,CC(C)C(=O)Nc1oc(-c2ccccc2)cc1C#N,-1.13%
3,Cc1ccc(S(=O)(=O)N2[C@@H](c3cccc(Cl)c3)C(C(=O)O)=CC[C@H]2c2ccc(Cl)c(Cl)c2)cc1,-1.12%
4,FC(F)(F)c1ccc2c3n(nc2c1)CCN=C3c1ccc(Cl)cc1,1.01% (active)
5,CCOC(=O)[C@]12CCCC3=C1N(CCC3)C(=O)[C@@H](CC(=O)NCC13CC4CC(CC(C4)C1)C3)C2,-0.93%
6,O=C(c1cc(C2CCCCN2S(=O)(=O)c2ccccc2)on1)N1CCOCC1 (centres undefined),-1.54%
7,C=CCn1c(SCC(N)=O)nnc1-c1ccccc1OC,-0.81%
8,O=C(Nc1ccn(Cc2ccccc2)n1)c1n[nH]c([N+](=O)[O-])c1Cl,1.07% (active)
9,Nc1nc2c(Br)ccc(Br)c2cc1C(=O)NCCc1ccccc1,-1.14%
10,NS(=O)(=O)c1ccc2nc(NC(=O)CS(=O)(=O)c3ccc(F)cc3)sc2c1,1.3% (active)
11,CCOC(=O)c1c(NC(=S)Nc2ccccc2)sc2c1CCN(C)C2,-1.34%
12,C=CCN1C(=O)[C@@H](CC(=O)N2CCN(C(=O)c3ccco3)CC2)[C@]2(C(=O)OC)CCCCC=C12,-0.85%
13,COc1cccc(-c2nc3cc(C)ccc3o2)c1,2.34% (active)
14,O=C(Cn1cnc([N+](=O)[O-])n1)NCCc1ccccc1,-1.02%
15,C=CCOC/C=C/C#CCN(CC=C)Cc1ccc(OC)cc1OC,-0.87%
16,c1ccc(C2c3[nH]c4ccccc4c3CCN2Cc2cccn2-c2cccnc2)nc1 (centres undefined),-1.17%
17,CC(C)CNc1cccc2c1S(=O)(=O)N(Cc1cn(Cc3ccc(Cl)cc3)nn1)Cc1ccccc1O2,-1.25%
18,CC(=O)c1cc(-c2ccc3ccccc3c2)c(=O)n2c1CCC2,-1.47%
19,COc1ccc(C2CC(=O)n3c(nc4ccccc43)S2)cc1OC (centres undefined),-1.19%
20,Cc1cccc(/C(N)=N/OC(=O)c2ccccc2Cl)c1,1.96% (active)
21,COc1ccccc1OCc1nnc(SCC(N)=O)n1-c1ccccc1,-1.54%
22,COc1ccccc1-c1nnc(NC(=O)c2ccc3ncsc3c2)o1,0.27%
23,COC(=O)C(C)Oc1ccc2c(-c3cccc([N+](=O)[O-])c3)cc(=O)oc2c1 (centres undefined),-1.35%
24,CCOC(=O)C1(Cc2ccccc2)CCN(Cc2cn(C(C)=O)c3ccccc23)CC1,0.62%
25,O=c1c2cc([N+](=O)[O-])ccc2nc2n1CCC2,-0.82%
26,Brc1ccccc1C1N=C(c2ccccc2)NO1 (centres undefined),1.18% (active)
27,Cc1ccccc1CN1CCCCC(NC(=O)Nc2ccccc2F)C1=O (centres undefined),-1.37%
